According to PubChem BioAssay AID740 (SRMLSC, 2007):
Out of some 96,000 compounds screened, about 65 (0.07%) were called active. This excerpt belongs to a sample that is enriched for actives. Unmarked numbers belong to inactive results. Rule as the data show it: active = inhibition above about 25%; inactive = the rest.

Experiment: unspecified inhibition readout at 50 µM (AID 740)
Conditions: unspecified screen; hits give high values

SMILES	inhibition
Cc1ccc(S(=O)(=O)CC(N)=O)cc1	0.12%
Cc1c(C(=O)Nc2ccncc2)oc2ccccc12	inactive
CS(=O)(=O)N1CCN(c2ccccc2NC(=O)Cc2ccc(Cl)cc2)CC1	1.42%
CC(NC(=O)c1ccc(F)cc1)c1ccccc1 (stereo unspecified)	1.4%
COc1ccc(C(=O)C(CN2CCCC2)c2ccccc2)cc1 (stereo unspecified)	8.35%
CC(=O)Nc1ccc(Nc2ncnc3c2cnn3-c2cccc(C)c2)cc1	0.1%
CC(C)(C)OC(=O)NCCc1nnc(SCC(=O)c2ccc(Cl)cc2)o1	inactive
COc1cccc(-c2nc(CS(=O)(=O)CC(=O)N3CCc4ccccc43)c(C)o2)c1	inactive
CN1CCN(c2nc(-c3ccc(Br)cc3)nnc2-c2ccccc2)CC1	inactive
O=c1[nH]c2cccnc2n1Cc1ccco1	1.89%
Oc1ccc2oc3c(c2c1)CCCC3	inactive
CC(C)c1ccc(C2NC(=O)NC3=C2CCc2ccccc23)cc1 (stereo unspecified)	5.37%
O=C1CC(C(=O)Nc2ccccc2)C2(CCCC2)O1 (stereo unspecified)	inactive
O=C1NC2=C(C(=O)c3ccccc32)C(c2ccccc2)N1 (stereo unspecified)	0.35%
O=C(CN(Cc1ccco1)C(=O)c1cc(=O)[nH]c2ccccc12)Nc1ccccc1Br	0.68%
CN1c2ccsc2C(O)=C(C(=S)Nc2ccccc2)S1(=O)=O	64.3% (active)
CN1CCN(S(=O)(=O)c2ccc(NC(=O)Cc3cccs3)cc2)CC1	inactive
COCCSc1ccccc1C(=O)N1CCOCC1	inactive
Cc1sc2nc3c4ccccc4c(NCc4ccco4)nn3c(=O)c2c1C	26.7% (active)
Cc1cc(C)n(CC(O)Cn2c(C)c(C)c3ccccc32)n1 (stereo unspecified)	0.73%
CCOC(=O)CN(C(=O)Cn1nnc2ccccc21)C(C(=O)NCCOC)c1ccccc1 (stereo unspecified)	inactive
CC(C)(c1ccccc1)c1ccc(OCCn2cnc3ccccc3c2=O)cc1	inactive

SMILES	inhibition
O=c1[nH]nc(Sc2ncnc3sccc23)n1CCc1ccccc1	9.99%
COc1cc(C2C(C#N)=C(C)NC3=C2C(=O)c2ccccc23)cc(OC)c1OC (stereo unspecified)	3.83%
CC(C)(C)c1ccc(OCCn2ccccc2=O)cc1	25.3% (active)
Cc1cc(=O)n2c(-c3ccccc3C)n[nH]c2n1	0.44%
COCCN1C(=O)C(CC(=O)Nc2ccc(C(=O)O)cc2)SC1=Nc1ccccc1 (stereo unspecified)	0.58%
Cc1ccc(-c2nnc3ccc(SCC(=O)NCc4ccco4)nn23)cc1	2.76%
CCCN(CCC)C(=O)Cn1c(=O)n(CCCCC(=O)NC2CCCC2)c(=O)c2ccccc21	0.15%
Cc1ccc(NC(=O)C2=C(O)c3sccc3N(C)S2(=O)=O)cc1	1.91%
CCc1ccc(/C=C/C(=O)c2c(C)cc(C)[nH]c2=O)cc1	24.9%
CCOC(=O)/C=C1\SCC(=O)N1CC(=O)NC(C)C	0.15%
Cc1cc(C)c(C(=O)/C=C/c2ccc(C(C)C)cc2)c(=O)[nH]1	1.62%
O=C(c1ccco1)N1N=C(c2cccs2)CC1c1ccc(F)cc1 (stereo unspecified)	6.17%
CN(C)CCNc1ncnc2c1sc1nc(N3CCOCC3)c3c(c12)CC(C)(C)SC3	inactive
CCN(CC)c1ccc(NC(=O)c2cc(Cl)ccc2OC)cc1	inactive
CCn1cc(C(=O)O)c(=O)c2cc(F)c(N3CCN(C(=O)Nc4ccccc4)CC3)cc21	1.47%
COCCNC(=O)C(c1ccccc1)N(CCOC)C(=O)Cn1nnc2ccccc21 (stereo unspecified)	37.1% (active)
O=C1CC(C(=O)Nc2ccccc2)C2(CCCCC2)O1 (stereo unspecified)	1.6%
CCOC(=O)c1cnn(-c2ccccc2)c1-n1cccc1C(=O)C(=O)Nc1ccc(F)cc1	0.4%
O=C(NCCc1cccs1)C1CC(c2ccc([N+](=O)[O-])cc2)=NO1 (stereo unspecified)	1.33%
Cc1cc(Oc2ccc(C#N)cc2)nc(N2CCOCC2)n1	inactive
O=C(O)c1ccc(CN2C(=O)CSC2=S)cc1	inactive
CCOc1ccc(NCc2nnc(SCC(=O)Nc3cc(C)on3)n2-c2ccc(OC)cc2)cc1	inactive

SMILES	inhibition
Cc1ccc(NC(=S)C2=C(O)c3sccc3N(C)S2(=O)=O)cc1	52.4% (active)
COc1ccc(S(=O)(=O)Nc2ccc(C)cc2)cc1N(C)S(=O)(=O)c1ccc(Cl)cc1	inactive
CCCCOc1cccc(NC(=O)CSc2nccn2C)c1	inactive
C=CCSc1nnc(-c2cccnc2)o1	33.1% (active)
Cc1ccc(C2NC(=O)NC3=C2CCc2ccccc23)cc1 (stereo unspecified)	85.8% (active)
CCNc1nnc(-c2ccccc2OC)s1	inactive
Cn1nc([N+](=O)[O-])nc1Sc1nnc(-c2ccccc2)o1	28.3% (active)
CC(=O)Nc1cc(C(C)C)c(O)c(C(C)C)c1	0.28%
C=CCn1c(SCc2c(C)noc2C)nc2sc(C)c(C)c2c1=O	11.3%
O=C(CSc1ccc2nnc(-c3ccccc3)n2n1)NCc1ccco1	3.91%
O=C(O)CCS(=O)(=O)c1nc(-c2cccs2)cc(C(F)(F)F)n1	inactive
COc1ccc(NS(=O)(=O)c2ccc(OC)c(N(C)S(=O)(=O)c3ccc(Cl)cc3)c2)cc1	25.8% (active)
c1ccc(OCc2nnc3sc(C4COc5ccccc5O4)nn23)cc1 (stereo unspecified)	inactive
CCOC(=O)c1cnn(-c2ccccc2)c1-n1cccc1C(=O)C(=O)Nc1ccccc1	inactive
CCC(Oc1ccccc1)C(=O)Nc1ccc(-c2nnc(-c3ccco3)o2)cc1 (stereo unspecified)	28.2% (active)
O=C(NCc1ccco1)c1cc(S(=O)(=O)N2CCOCC2)ccc1Cl	0.08%
O=C(c1cc(-c2ccc(Cl)cc2)n(-c2ccc(Cl)cc2Cl)n1)N1CCOCC1	27.9% (active)
CCc1c(C)[nH]c2nc3ccccc3n2c1=O	1.48%
CN1c2ccccc2C(O)=C(C(=O)Nc2ccccc2)S1(=O)=O	inactive
CCc1c(C)nc2[nH]nc(-c3ccccc3)n2c1=O	39.6% (active)
CCOC(=O)c1cnn(-c2ccccc2)c1-n1cccc1C(=O)C(=O)Nc1ccccc1C(F)(F)F	74.2% (active)
COc1ccc(NC(=O)N2CCn3c2nc2ccccc23)cc1	1.52%
